These results are taken from PubChem BioAssay AID651822 (The Scripps Research Institute Molecular Screening Center, 2012).

The term inhibition denotes the drop in the measured response relative to a control, in per cent.

Screen size: about 2,300 compounds; about 970 (42%) were called active. So high a share suggests a set chosen from earlier hits. Not all results are given here. A number with no mark means an inactive call. No stated cut-off is given here; in the data, active means inhibition above about 4.5%; inactive means the rest.

In the assay the test system is Methionine sulfoxide reductase A (Bos taurus). Nature of the assay: methionine sulfoxide reductase A inhibition – biochemical, absorbance, bovine, HTS, confirmation (AID 651822).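 Further: coupled to thioredoxin reductase with NADPH and selenocystamine and DMSO as substrate; 0% = vehicle only and 100% = full effect of reference inhibitor.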 Conditions: purified bovine MsrA, absorbance read-out; at 15.5 µM; active compounds read high.
Regarding `COc1ccc(/C=C/C(=O)NC(=S)N2CCCC(C(N)=O)C2)cc1` (centres undefined), the inhibition is 6.19% (active).
The value for `COc1ccc(/C=C2\SC(=O)N(CCC(=O)NC3CCS(=O)(=O)C3)C2=O)cc1` (centres undefined) was 5.86% (active); that for `COc1ccc(OC)c(C2C3=C(N=c4s/c(=C\c5cccc(O)c5)c(=O)n42)c2ccccc2CC3)c1` (centres undefined) was 3.18%; that for `Cc1occc1C(=O)N/N=C/c1ccc(-c2cccc([N+](=O)[O-])c2)o1` was 3.63%.
The figure for `O=C(O)c1ccc(N/N=C/c2cn(-c3ccccc3)nc2-c2cccs2)cc1` is 5.22% (active); for `COc1ccc(S(=O)(=O)c2c[nH]c(=S)[nH]c2=O)cc1Cl` it is 2.06%.
The figure for `S=c1[nH]nc(-c2ccccc2)n1/N=C/c1c[nH]c2ccccc12` is 2.93%; for `O=C(N/N=C/C=C/c1ccco1)c1cccs1` it is 7.55% (active); for `COc1ccc(CC(=O)c2ccc(O)cc2O)cc1OC` it is 4.03%.
With `O=S1(=O)N=C(N(CCO)/N=C/c2ccccc2F)c2ccccc21`, the inhibition is 2.79%.
The value for `CCCc1nc(SCC(=O)N2CCCC2)c2c(=O)n(C)c(=O)n(C)c2n1` was 4.83% (active); that for `NC(=S)N/N=C/c1ccc([N+](=O)[O-])cc1` was 4.55% (active); that for `COc1ccccc1-c1n[nH]c2c1[C@H](C)CC[C@H]2C(C)C` was 8.12% (active).
The figure for `Cc1cccc(-n2c(O)c(C=Nc3ccccc3N)c(=O)[nH]c2=O)c1` is 3.07%; for `CC(=O)Nc1ccc(S(=O)(=O)Oc2ccc(/C=N/N=C3/NC(=O)C(CC(=O)O)S3)cc2)cc1` (centres undefined) it is 2.79%; for `NC(=O)c1ccc(Nc2ccc3c(c2)CCC3)c([N+](=O)[O-])c1` it is 12% (active).
Regarding `CSc1ccc(/C=C2\NC(=O)NC2=O)cc1`, the inhibition was 3.93%.
The value for `Oc1ccc(/C=N/Nc2ccc(C(F)(F)F)cn2)cc1O` was 4.15%; that for `COc1ccc(/C=N/Nc2cc(N3CCOCC3)nc(C)n2)c(OC)c1` was 5.31% (active).
The figure for `CCOC(OCC)c1ccc(/C=C\c2nccc(N)n2)cc1` is 3.39%.
The figure for `COC(=O)/C(C#N)=C/c1occc1C` is 4.58% (active); for `Cc1ccc(C(=O)N/N=C/c2sc(=O)n(Cc3cccc(C(=O)O)c3)c2Cl)cc1` it is 6.35% (active); for `Cc1cc(C)nc(S/C=C/C(=O)c2ccccc2)n1` it is 4.29%.
Consider `CCn1cc(/C=C(\NC(=O)c2ccc(C)cc2)C(=O)NCCN2CCOCC2)c2ccccc21`, for which the inhibition was 1.62%.
The figure for `Cc1ccccc1C(CC(=O)c1cccs1)C(C#N)C#N` (centres undefined) is 2.52%.
The value for `CN(c1ccccc1)S(=O)(=O)c1ccc2[nH]c(=O)[nH]c2c1` was 9.47% (active); that for `CC(=O)c1ccc(N2CCN(CC(=O)Nc3ccccc3N3CCOCC3)CC2)cc1` was 1.04%; that for `CC(Nc1ccc([N+](=O)[O-])cc1[N+](=O)[O-])c1ccccc1` (centres undefined) was 32.3% (active).
The value for `CCOc1ccc(/C=C(/C#N)c2nnc(N3CCOCC3)n2-c2ccccc2)cc1OC` was 2.86%.
In the case of `Cc1ccc(S(=O)(=O)Nc2nc(C)cc(N/N=C/c3ccc(O)cc3)n2)cc1`, the inhibition is 4.89% (active).
The value for `C/C(=N\Nc1ccc(S(N)(=O)=O)cc1[N+](=O)[O-])c1cccs1` was 1.79%; that for `CCc1nnc(NS(=O)(=O)c2ccc(NC(=S)NC(=O)/C=C/c3cccs3)cc2)s1` was 4.14%.
The figure for `Cc1ccc(N2CCN(C3=NC(=O)/C(=C\c4cccs4)S3)CC2)cc1` is 1.26%.
The value for `Cc1c(C(=O)N2CCCc3ccccc32)oc2ccccc12` was 7.55% (active); that for `Cc1ccc(N2C(=O)CN=C2Nc2nc(C)cc(C)n2)cc1` was 4.56% (active).
As for `CC(C)Oc1c(Br)cc(Br)cc1/C=N/NC(N)=S`, the inhibition was 6.46% (active).
As for `CC(=O)Nc1ccc(/C=N/NC(=O)c2cccs2)cc1`, the inhibition is 3.39%.
The value for `Cc1cccc2cc(C#N)c(N3CCCC3)nc12` was 7.09% (active); that for `O=C(Cc1ccccn1)c1ccc(O)cc1O` was 2.96%.
